Compound activity as filed in PubChem BioAssay.
Most compounds without a hit are left out; they make up all but 3.7% or so of the library.
Autofluor counter: flagged as autofluorescent in microsphere protease counterscreen | compound autofluorescence counterscreen, microsphere flow cytometry; stronger effect = higher value | fluorescence intensity (no concentration beside the values) | 360,000 tested, 3.1% active | AID 624483; in the data active = fluorescence intensity above about 16000; inconclusive = no clear call, values can overlap the other calls
MazEF act: MazEF (E. coli) toxin RNase activation; P0AE70; FAM/BHQ RNA-DNA oligo cleavage fluorescence, 5 h; activation, % at 20 µM; 350,000 tested, 0.32% active; in the data active = activation above about 50%
Anthrax LF prot: inhibitors of Bacillus anthracis lethal factor protease; multiplex microsphere protease cleavage assay, LF; 360,000 tested, 0.12% active; inhibition, % at 10 µM; P15917; note: plate controls were buffer without enzyme for full effect and enzyme alone for no effect
Target sequence (P15917 whole entry, looked up): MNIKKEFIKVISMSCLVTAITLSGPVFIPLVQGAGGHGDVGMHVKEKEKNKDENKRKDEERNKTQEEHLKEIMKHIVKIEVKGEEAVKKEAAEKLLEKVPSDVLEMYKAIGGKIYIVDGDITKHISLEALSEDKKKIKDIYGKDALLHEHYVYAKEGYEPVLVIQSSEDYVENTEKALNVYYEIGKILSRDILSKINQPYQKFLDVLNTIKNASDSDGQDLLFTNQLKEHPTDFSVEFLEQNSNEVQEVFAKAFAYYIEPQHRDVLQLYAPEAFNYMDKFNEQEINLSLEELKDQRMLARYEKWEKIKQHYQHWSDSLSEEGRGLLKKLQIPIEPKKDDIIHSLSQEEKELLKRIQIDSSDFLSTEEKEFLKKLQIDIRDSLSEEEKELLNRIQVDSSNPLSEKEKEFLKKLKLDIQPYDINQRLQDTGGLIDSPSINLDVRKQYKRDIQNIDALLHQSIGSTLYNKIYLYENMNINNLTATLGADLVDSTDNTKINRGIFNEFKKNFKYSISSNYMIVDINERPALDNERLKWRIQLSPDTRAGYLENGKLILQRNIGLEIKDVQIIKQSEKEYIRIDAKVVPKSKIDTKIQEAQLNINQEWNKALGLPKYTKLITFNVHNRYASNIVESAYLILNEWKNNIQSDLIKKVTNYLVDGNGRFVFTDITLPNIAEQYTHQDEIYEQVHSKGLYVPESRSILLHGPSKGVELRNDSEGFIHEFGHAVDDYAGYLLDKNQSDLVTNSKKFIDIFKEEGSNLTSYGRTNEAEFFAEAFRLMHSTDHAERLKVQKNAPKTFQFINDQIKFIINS
BoNT F protease: inhibitors of Botulinum neurotoxin F light chain protease; inhibition, % at 10 µM; Multiplex microsphere protease cleavage assay, flow cytometry; 360,000 tested, 0.22% active; in the data active = inhibition above about 35%, passing the limit was not always enough; inconclusive = no clear call, values can overlap the other calls; note: plate controls were buffer without enzyme for full effect and enzyme alone for no effect
BoNT-A LC inh2: blocks Botulinum neurotoxin A light chain protease; multiplex microsphere protease substrate cleavage, flow cytometry; inhibition, % at 10 µM; 360,000 tested, 0.17% active; note: plate controls were buffer without enzyme for full effect and enzyme alone for no effect
* marks the source's active call; other numbers are inactive results; ? = inconclusive; nt = no result given. Cut-off read from the data, not from the text of the source, unless noted: active = inhibition above about 30%; inconclusive = no clear call, values can overlap the other calls; inactive = below that.

SMILES	Autofluor counter	MazEF act	Anthrax LF prot	BoNT F protease	BoNT-A LC inh2
O=C(Nc1ccc2c(c1)oc1ccccc12)c1cccnc1	3064	-2	0	-10	-1
Cc1ccc(C(=O)N(Nc2nc3ccccc3s2)C(=O)c2ccc(C)cc2)cc1	2556	7	-4	-4	-1
CC(=O)c1nnn(-c2nc(N3CCCC3)nc(N(c3ccccc3)c3ccccc3)n2)c1C	23099*	-2	-2	-6	-2
O=C(/C=C/c1ccc(F)cc1)NCCC1=CCCCC1	23985*	-1	-2	-7	-1
C/C(=N\O)c1ccc2c3ccccc3n(C)c2c1	21762*	-3	-4	-8	?
CC1CCN(CCCNC(=O)c2ccc(N3CCCC3=O)cc2)CC1	5257	1	-1	1	1
COC(=O)C(C)Sc1nnc(-c2ccncc2)o1 (stereo not given)	21757*	4	-5	-2	?
CC(=O)[C@@H]1[C@@H](C(=O)c2ccccc2)[C@]2(C(=O)Nc3ccccc32)[C@H]2C=Cc3cc(F)ccc3N12	3170	10	2	-9	4
Cc1c(Cl)cccc1NC(=O)CC(C(=O)O)C1CCCO1 (stereo not given)	22699*	4	-3	0	1
NS(=O)(=O)c1ccc(NC(=O)CSc2ccc3ccccc3n2)cc1	16858*	12	-1	-2	-1
O=C(Nc1ccc(Cl)c([N+](=O)[O-])c1)c1ccc(NCCCN2CCOCC2)c([N+](=O)[O-])c1	23261*	12	-2	-2	1
COc1ccc(CCn2c(NN)nc3c2c(=O)[nH]c(=O)n3C)cc1	nt	0	nt	nt	nt
COc1ccccc1NC(=O)c1oc2ccccc2c1C	3803	0	-7	-1	0
Nc1cc2c([N+](=O)[O-])cccc2o1	4579	0	-4	38*	3
Cc1cc(NC(=O)C2CC(=O)OC2c2ccccc2)no1 (stereo not given)	23968*	1	0	-5	-1
COC(=O)C(NC(=O)CCc1c(C)nc2c(c(C)nn2-c2ccccc2)c1C)C(C)C (stereo not given)	2932	-2	-5	-9	0
CCCNC(=O)C1(C)CCN(C(=O)c2ccc3c(c2)CCO3)C1 (stereo not given)	3093	nt	4	6	-1
CCOC(=O)c1c(C)c(C(=O)N2CCCCCC2)c(C)n1CC	20617*	1	0	0	?
CN(C)Cc1c(C(=O)N/N=C/c2cccc(OCc3ccc(F)cc3)c2)nnn1-c1nonc1N	2798	99*	-2	12	-2
COc1ccc(-c2cc(C(=O)N3CCN(c4cccc(C)c4C)CC3)c3ccccc3n2)cc1OC	?	-2	?	0	0
CCC(C)(C)n1nnnc1C(c1cc2cc3c(cc2[nH]c1=O)OCO3)N1CCCCC1 (stereo not given)	10893	0	0	-8	1
Cc1ccc(C(=O)CSc2nc3ccccc3c(=O)[nH]2)cc1C	4835	-4	0	12	0
COc1cc(OC)cc(C(=O)NC(=S)NCc2ccco2)c1	16948*	-17	-6	-3	?
CCOC(=S)SCC(=O)Nc1ncc(C)s1	3526	3	-2	1	0
CCOC(=O)N1CCC(n2c(SCC(=O)NCc3ccco3)nc3ccsc3c2=O)CC1	23599*	-4	-3	-1	-1
SMILES	Autofluor counter	MazEF act	Anthrax LF prot	BoNT F protease	BoNT-A LC inh2
CCCN(CCC)C(=O)CSc1nc2ccsc2c(=O)n1NC(=O)c1ccccc1	?	10	-3	?	2
Cc1csc(NC(=O)CSc2nnc(-c3ccc(S(=O)(=O)N4CCCC4)cc3)o2)n1	10686	-21	-1	-5	0
Cc1sc2nc(SCc3ccccc3)n(Cc3ccco3)c(=O)c2c1C	15662	-4	-3	-1	3
CN(C)S(=O)(=O)c1ccc(C(=O)Nc2cc3c(cc2C(=O)O)OCCCO3)cc1	2934	0	-18	-28	-2
COc1ccc(OC)c(NC=C2C(=O)OC3(CCCCC3)OC2=O)c1	18401*	0	2	14	10
COc1ccc(CCNC2CC(=O)N(C)C2=O)cc1OC (stereo not given)	24224*	0	-2	-2	-2
COc1cc(C(=S)N2CCCCC2)ccc1OCC(=O)N1CCCC1	4046	5	-5	14	0
CN(C)Cc1c(C(=O)N/N=C/c2ccncc2)nnn1-c1nonc1N	3978	-2	13	42*	2
O=C(c1ccccc1[N+](=O)[O-])N1CCC(Cc2ccccc2)CC1	22923*	-6	0	-3	-2
COC(=O)c1ccccc1NC(=O)COC(=O)c1ccc(C)c(NC(=O)c2ccco2)c1	21306*	-2	0	0	?
Oc1cc2c(cc1O)C1c3ccc(O)c(O)c3OCC1(O)C2 (stereo not given)	3952	264*	-20	-25	-6
CCOc1ccc(/C=C/c2[nH]c(=O)[nH]c(=O)c2[N+](=O)[O-])cc1	3812	2	3	-11	-3
O=C(Oc1ccc2ccc(=O)oc2c1)c1ccco1	5234	1	-4	8	1
O=C(c1ccco1)N1CCN(C(=O)C2CCN(S(=O)(=O)c3cccs3)CC2)CC1	18565*	-10	5	6	4
CNC(=O)C1CC(=O)N(CCc2ccc(C)cc2)C1 (stereo not given)	4043	0	8	9	-2
CC1CCN(C(=O)CSc2ccc(-c3ccc(F)cc3)nn2)CC1	23070*	-14	-1	1	1
COC(=O)CCC(=O)NNC(=O)c1cccc(Cl)c1	25239*	0	-2	-7	-6
CC(C)CN(C(=O)CSc1nc2ccccc2c(=O)n1C)C1CCS(=O)(=O)C1 (stereo not given)	3525	3	-6	4	0
O=c1c2ccccc2c(C=Nc2ccccc2O)c(O)n1-c1nccs1	4475	278*	1	0	0
Cn1c(=O)cc(OCCCC(=O)N2CCC3(CC2)OCCO3)c2ccccc21	4019	-6	-7	-11	-2
CCOC(=O)N1C2CCC(C2)N1C(=O)OCC	4232	8	-1	-10	0
Cc1cc(C)c2c(c1)-c1cc(C)nn1C(c1ccc3c(c1)OCO3)N2 (stereo not given)	24496*	-3	0	-9	?
CCCCC(=O)Nc1ccc2oc(-c3ccncc3)nc2c1	6848	10	6	4	-1
Cc1ccc(S(=O)(=O)N2CCOCC2)cc1NC(=O)COC(=O)Cc1ccccc1	3543	4	-7	3	0
COc1ccc(-n2cnnc2SCc2csc(-c3ccccc3)n2)cc1	22341*	-2	-3	-1	?
SMILES	Autofluor counter	MazEF act	Anthrax LF prot	BoNT F protease	BoNT-A LC inh2
Cc1ccc2c(c1)sc1nc(=O)n(-c3ccc(Cl)cc3)c(=O)n12	19455*	6	0	3	0
C=CCn1c(C)cc(C(=O)CSc2nc3ccccc3c(=O)[nH]2)c1C	3072	-1	0	-3	0
COCCNC(=O)CSc1nc2ccccc2c(=O)n1CCCC(=O)NCc1ccccc1	22634*	0	-4	1	?
Cc1ccc(NC(=O)CC2SC(=O)N(c3ccccc3)C2=O)cc1 (stereo not given)	4564	1	-7	-16	0
O=C1CSC(=S)N1N=Cc1c(O)ccc2ccccc12	3735	590*	12	12	16
Cc1ccc(-c2nc3cc(N)ccc3o2)cc1	23399*	2	-2	-1	0
CC1(C(=O)NS(=O)(=O)c2ccc(Cl)s2)CCN1C(=O)Cc1ccc(Cl)cc1Cl (stereo not given)	2951	nt	1	-8	0
